A3A deaminase: APOBEC3A ssDNA deaminase inhibitors, primary screen, selectivity assay for APOBEC3G inhibitor project, biochemical, FAM/TAMRA oligo cleavage fluorescence; DNA dC->dU-editing enzyme APOBEC-3A (Homo sapiens), P31941; recombinant A3A, FAM/TAMRA ssDNA deamination fluorescence; inhibition, % at 20 µM; actives 0.41% (n = 330,000); AID 493011, 2011;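 active means at least 40% inhibition at 20 µM here, with at most 30% in a related deaminase screen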;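 further: plate controls were A3A with DMSO for no effect and wells lacking A3A enzyme for full effect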
Target sequence (P31941 whole entry, looked up): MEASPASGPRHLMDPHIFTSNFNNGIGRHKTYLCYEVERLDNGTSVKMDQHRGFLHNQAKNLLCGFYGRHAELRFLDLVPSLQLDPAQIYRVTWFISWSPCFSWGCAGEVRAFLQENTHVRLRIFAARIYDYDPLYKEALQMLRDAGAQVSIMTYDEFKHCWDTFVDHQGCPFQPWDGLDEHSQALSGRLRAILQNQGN
rCAG RNA binder: binders of r(CAG) RNA repeats, primary screen, biochemical, fluorescence; r(CAG) RNA repeat, TO-PRO-1 dye displacement fluorescence; inhibition, % at 3 µM; actives 1.3% (n = 370,000); AID 651821, 2012;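 active means inhibition above the plate cutoff, the mean of all test compounds on that plate plus 3 SD, cut at about 35% in these data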;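 further: 0% = DMSO alone and 100% = 100 µM mitoxantrone as full dye displacement; higher means more dye released from RNA so lower well fluorescence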
APOBEC3G inh: APOBEC3G DNA deaminase inhibitors, primary screen, biochemical, fluorescence, single-stranded DNA substrate, uHTS | recombinant A3G, ssDNA deamination FAM/TAMRA fluorescence | inhibition, % at 20 µM | AID 493012, 2011 | actives 0.28% (n = 330,000);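 active means inhibition of at least 40% at 20 µM, with no more than 30% in the related APOBEC3A deaminase screen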;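 further: plate controls were DMSO wells with A3G for no effect and wells lacking A3G enzyme for full effect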
aDG glyco act: activators of alpha-DG glycosylation, primary screen, uHTS, Pro5-aDG cells, AlphaScreen. activation, % at 10 µM. actives 0.22% (n = 360,000). alpha-DG glycosylation AlphaScreen (IIH6); 0% Pro5, 100% B10-LARGE cell signal. AID 624168, 2012;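 active means activation of at least 8% versus controls, or a plate z-score of at least 8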;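 further: Pro5 are CHO cells carrying HIG-tagged alpha-DG that lacks glycosylation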
ALR inh: inhibitors of human ALR sulfhydryl oxidase, primary screen, biochemical, H2O2 detection, HRP-luminol luminescence, single point; purified ALR, DTT oxidation; inhibition, % (test concentration not listed); actives 3.8% (n = 290,000);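 active means mean replicate inhibition above about 79%, with every replicate also reaching it, limit read from the data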
Target sequence (P55789 whole entry, looked up): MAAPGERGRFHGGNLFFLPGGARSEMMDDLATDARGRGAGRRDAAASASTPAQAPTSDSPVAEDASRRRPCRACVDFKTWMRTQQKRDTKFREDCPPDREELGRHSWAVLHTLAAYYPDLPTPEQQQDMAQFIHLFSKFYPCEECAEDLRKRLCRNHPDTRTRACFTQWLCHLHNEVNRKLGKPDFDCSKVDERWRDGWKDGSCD
PHOSPHO1 block: PubChem AID 1565; Phosphoethanolamine/phosphocholine phosphatase (Homo sapiens), Q8TCT1; actives 1.1% (n = 290,000); inhibition, % at 13.3 µM; recombinant PHOSPHO1, absorbance phosphatase assay; in the data active means inhibition above about 60%
A3G conf: APOBEC3G deaminase inhibitor retest, confirmation, biochemical, fluorescence, single-stranded DNA substrate, single concentration; inhibition, % at 20 µM; recombinant A3G ssDNA deaminase, UDG/FAM-TAMRA fluorescence; shares compounds with APOBEC3G inh; actives 72% (n = 890);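 active means inhibition reaching a set limit in any replicate at 20 µM, the limit being 80% of the first screen's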
UDG A3G counter: E. coli UDG inhibitors, confirmation, counter-screen for APOBEC3G inhibitor project, biochemical, single concentration, fluorescence, FAM/TAMRA oligo | shares compounds with APOBEC3G inh | UDG counterscreen | inhibition, % at 20 µM | 710 tested, under 10 active | AID 504715, 2011;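 active means compounds giving 40% or more inhibition at 20 µM in any one of the three replicates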;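 further: plate controls were DMSO wells with UDG and oligo for no effect and DMSO wells lacking both for full effect; inhibitors lower the FAM signal released by uracil excision and alkaline cleavage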
Target sequence (P12295 whole entry, looked up): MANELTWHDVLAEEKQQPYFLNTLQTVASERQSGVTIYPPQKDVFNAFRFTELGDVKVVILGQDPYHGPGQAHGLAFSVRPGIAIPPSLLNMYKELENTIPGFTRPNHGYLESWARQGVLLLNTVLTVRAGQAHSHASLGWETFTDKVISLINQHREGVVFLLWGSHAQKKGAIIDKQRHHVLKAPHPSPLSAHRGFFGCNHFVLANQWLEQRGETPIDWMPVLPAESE
Active calls of the source: *; / = not tested or not shown. Only some compounds are listed: those with a hit (about 5.4% of all), similar ones and a draw of the others.

SMILES | A3A deaminase | rCAG RNA binder | APOBEC3G inh | aDG glyco act | ALR inh | PHOSPHO1 block | A3G conf | UDG A3G counter
CCCCN(CCCC)C(=O)c1sc2nc(N3CCOCC3)c3c(c2c1N)CCCC3 | -1 | 3 | 42* | 0 | / | -38 | -10 | -2
CSCCCNc1nc(C)nc2c1nnn2Cc1ccccc1 | / | 1 | / | / | / | / | / | /
c1cc2ccn(CC3CC3)c2cc1-c1ccc2ccn(CC3CC3)c2c1 | / | 6 | / | / | / | / | / | /
CCCC(=O)Nc1ccc(N2CCOCC2)cc1 | -2 | -2 | -1 | 0 | 43 | -3 | / | /
O=C(CC(c1ccccc1)C1CCCCC1=O)c1ccccc1 (configuration not stated) | / | 1 | / | 0 | / | / | / | /
C=CCSC1=N/C(=C\c2ccc3c(c2)OCO3)C(=O)S1 | -1 | 6 | 0 | 0 | 3 | 18 | / | /
CCN(CC)CCCOC(=O)C1(c2ccccc2)CCCC1 | -6 | -3 | -7 | 0 | 4 | 12 | / | /
O=[N+]([O-])c1ccc(NN=CC2CCCCCC2)c([N+](=O)[O-])c1 | / | 3 | / | 0 | / | / | / | /
COc1cccc(/C=N/n2c(-c3n[nH]c4c3CCC4)n[nH]c2=S)c1O | -4 | -1 | 66* | 0 | 97* | 47 | 82* | -12
CCCn1c(=O)c2ccccc2n2c(=S)[nH]nc12 | -9 | 11 | 53* | 0 | 42 | -60 | 69* | 2
CCn1c(N)c(C(=O)NCC2CCCO2)sc1=S (configuration not stated) | -13 | -1 | 40* | 0 | 99* | 100* | 67* | 1
O=S(=O)(c1cccc(-c2n[nH]c(=S)n2Cc2ccccc2)c1)N1CCOCC1 | -5 | 4 | 46* | 0 | 50 | -65 | 72* | -8
Cc1noc(C)c1S(=O)(=O)NC(=O)C1(C)CCN1C(=O)C1(c2ccc(Cl)cc2)CCC1 (configuration not stated) | / | 25 | / | 0 | / | / | / | /
FC(F)(F)c1cccc(NC(=S)NCc2ccccc2)c1 | -12 | 2 | -5 | 0 | 1 | 31 | / | /
O=C(CNC(=O)c1ccco1)OCC(=O)c1ccc(Cl)cc1 | -3 | 0 | -6 | 0 | / | 15 | / | /
Nc1nnc(SC2CC(=O)N(c3ccccc3)C2=O)s1 (configuration not stated) | 0 | 1 | 42* | 0 | 25 | 98* | 25 | /
CC[n+]1c(/C=C2\C=C(C)CC(C)(C)C2)sc2ccccc21 | 20 | 6 | 50* | 0 | / | 100* | 57* | /
COc1cc(C(NC(C)=O)NC(C)=O)ccc1OCc1ccccc1 | -2 | -2 | -6 | 0 | 12 | 58 | / | /
CCOC(=O)c1sc(=S)n(-c2cc(OC)ccc2OC)c1N | 3 | -3 | 60* | 0 | 7 | 45 | 27 | /
COc1ccc2nc(NC(=S)N(C)C)sc2c1 | 2 | 7 | 61* | 1 | 73 | 95* | 69* | -5
CCCOc1ccc(C(=O)NNC(=S)NC(=O)CC)cc1 | -1 | 3 | 48* | 2 | 69 | 38 | 6 | -2
S=c1[nH]nc(-c2ccco2)n1Cc1ccccc1 | -1 | 4 | 51* | 0 | 92* | 79* | 73* | -3
Nc1ccccc1SSc1ccccc1N | 1 | 1 | 82* | 0 | / | -74 | 63* | 1
Cc1noc(C)c1S(=O)(=O)N1CCCC(C(=O)NCc2ccccn2)C1 (configuration not stated) | 3 | -2 | 49* | 0 | -2 | 5 | 1 | /
O=C(NNc1ccc(Cl)cc1)c1c(F)cccc1Cl | -4 | -2 | -7 | 0 | 13 | 38 | / | /
SMILES | A3A deaminase | rCAG RNA binder | APOBEC3G inh | aDG glyco act | ALR inh | PHOSPHO1 block | A3G conf | UDG A3G counter
O=C(Nc1ccc(S(=O)(=O)N2CCOCC2)cc1)c1nn(-c2ccc(F)cc2)ccc1=O | -30 | 2 | -4 | 0 | -2 | 34 | / | /
CCOc1ccc(NC(=O)Cn2sc3nc(C)cc(C)c3c2=O)cc1 | -1 | / | 80* | 0 | 19 | -102 | 49* | -3
O=S(=O)(Nc1cccc(CO)c1)c1cccs1 | -4 | 2 | -12 | 0 | -2 | 33 | / | /
Cc1ccccc1-n1c(SC/C(O)=C(\C#N)c2nc3ccccc3[nH]2)nnc1-c1ccncc1 | -2 | 8 | -10 | 0 | -1 | 37 | / | /
CCN(CC)C(=O)Cn1cc(SCC(=O)NC2CCCC2)c2ccccc21 | -3 | -4 | -9 | 0 | 3 | 4 | / | /
COc1ccc(CNC(=O)c2cc3ccccc3o2)cc1OC | -3 | -7 | 71* | 0 | -26 | 14 | -3 | 1
COc1cccc(-c2n[nH]c(=S)n2Cc2ccco2)c1 | -2 | 6 | 35 | 0 | -4 | 35 | / | /
Nn1c(SCC(=O)Nc2ccc3c(c2)OCCO3)nnc1-c1ccccn1 | -3 | -7 | -2 | 0 | -3 | -41 | / | /
O=C(NNc1ccc(O)cc1)c1ccc(Br)cc1 | -3 | 1 | 53* | 1 | 99* | 38 | 19 | -2
CCCCCn1c(=O)c2ccccc2n2c(=S)[nH]nc12 | -6 | 10 | 43* | 0 | 21 | -42 | 76* | -1
Cn1c(=O)n(C)c2cc(S(=O)(=O)Nc3ccccc3C(=O)O)ccc21 | 4 | 5 | 56* | 0 | -8 | 45 | 3 | /
Cc1ncsc1CCC(=O)N1CCCC(Nc2ccc(F)c(F)c2)C1 (configuration not stated) | 3 | -5 | -5 | 0 | 35 | 32 | / | /
CC1CCCC(NS(=O)(=O)c2cc(Br)cnc2N)C1C (configuration not stated) | -9 | 0 | -6 | 0 | -2 | 36 | / | /
CC(=O)Nc1c(O)nc(SCC(=O)N2CCCCC2)[nH]c1=O | -1 | 4 | -2 | 0 | / | / | / | /
COc1cccc(C(=O)NCc2n[nH]c(=S)n2-c2cccc(C)c2)c1 | 0 | 2 | 47* | 0 | 18 | 87* | 61* | -3
Cc1nc2scc(-c3ccccc3)c2c(=O)n1N=C1C=CC(=O)C=C1 | -1 | 3 | 65* | / | / | 1 | 93* | 2
